The nature of assay [1]: small molecules captured by biotinylated probe aFSTL3 – biochemical, small-molecule microarray, fluorescence 635/667, stem cell growth factor project, primary screen (AID 1064).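 Also: measures binding of the biotinylated anti-FSTL3 antibody to printed compounds.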 The note with it: higher = more signal.
Assay [2] in a line: binders from COS7 lysate, DM2A8 probe, primary screen, torsin A project, cell lysate, small-molecule microarray, fluorescence 635/667 (AID 1065). The note with it: higher = more signal, COS7 lysate expressing mutant human TOR1A.
Assay [3] in a line: small molecules captured by biotinylated probe aFGF2 – biochemical, small-molecule microarray, fluorescence 635/667, stem cell growth factor project, primary screen (AID 1067).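 Also: measures binding of biotinylated aFGF2 protein to printed compounds on slides; z-score merges feature fluorescence and signal-to-noise across triplicate slides.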 The note with it: higher = more signal.
A short description of assay [4]: small molecules captured by biotinylated probe aFGF10 – biochemical, small-molecule microarray, fluorescence 635/667, stem cell growth factor project, primary screen (AID 1071).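 Also: score merges 667 nm spot intensity and signal to noise from triplicate slides.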 The note with it: higher = more signal.
Assay [5] addresses Neurogenic locus notch homolog protein 2 (Homo sapiens) (UniProt Q04721). In words: small molecules binding Notch2 protein – biochemical, small-molecule microarray, 635 nm fluorescence, stem cell growth factors, primary screen (AID 1073). The note with it: higher = more signal.
For assay [6], the target named is Pro-neuregulin-1, membrane-bound isoform (Homo sapiens) (UniProt Q02297). As to the kind of experiment: small molecules binding neuregulin-1 protein – biochemical, small-molecule microarray, fluorescence 635/667, psychiatric disease protein project, primary screen (AID 1075).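 Also: score combines 667 nm spot fluorescence with signal to noise.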 The note with it: NRG1 binding, 635 nm fluorescence, higher = more signal.
Pro-neuregulin-1, membrane-bound isoform (Homo sapiens), sequence (Q02297 whole entry, looked up, the tested form may be a part, canonical isoform): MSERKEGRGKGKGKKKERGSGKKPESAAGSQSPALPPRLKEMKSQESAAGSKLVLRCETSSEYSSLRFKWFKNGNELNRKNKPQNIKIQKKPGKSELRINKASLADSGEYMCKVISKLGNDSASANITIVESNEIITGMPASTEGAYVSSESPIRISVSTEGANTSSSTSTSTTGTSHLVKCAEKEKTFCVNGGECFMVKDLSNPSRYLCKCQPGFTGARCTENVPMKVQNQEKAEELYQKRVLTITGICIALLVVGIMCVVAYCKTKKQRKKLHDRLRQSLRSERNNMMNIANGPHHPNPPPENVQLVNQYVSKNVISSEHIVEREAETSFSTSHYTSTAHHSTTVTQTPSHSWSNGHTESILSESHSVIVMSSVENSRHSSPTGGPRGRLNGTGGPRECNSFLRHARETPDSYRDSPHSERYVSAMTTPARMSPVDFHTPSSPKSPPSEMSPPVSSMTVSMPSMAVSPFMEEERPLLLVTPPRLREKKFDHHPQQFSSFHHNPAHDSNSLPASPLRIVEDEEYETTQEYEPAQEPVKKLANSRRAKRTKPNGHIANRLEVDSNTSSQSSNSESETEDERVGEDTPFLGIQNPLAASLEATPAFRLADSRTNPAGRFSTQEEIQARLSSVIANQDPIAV
The test system of assay [7] is Neuregulin-1 EGF-like domain. In words: small molecules binding NRG1 EGF domain – biochemical, small-molecule microarray, 635 nm fluorescence, primary screen (AID 1081).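 Also: binding of the protein to compounds printed on small-molecule microarray slides.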 As to conditions: higher = more signal.
Assay [8] in a line: FRG1 expression reporter modulators in myotubes – cell-based, C2C12 myotubes, firefly/Renilla luciferase, luminescence, FRG1 inhibition for FSHD, primary screen (AID 1084). As to conditions: FRG1 promoter luciferase, higher = more signal, called active from +8 up or from −8 down.
Assay [9] is described as follows: small molecules captured by biotinylated probe aFST – biochemical, small-molecule microarray, fluorescence 635/667, stem cell growth factor project, primary screen (AID 1086).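 Also: score merges 667 nm fluorescence with signal-to-noise of each printed compound spot.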 The note with it: higher = more signal.
Assay [10] is described as follows: binders of probe aHhip on microarray, primary screen, stem cell growth factor project, biochemical, small-molecule microarray, fluorescence 635/667 (AID 1087).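 Also: score merges spot fluorescence at 667nm with spot signal to noise ratio.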 As to conditions: higher = more signal.
Assay [11] has as its system PRMT1 (protein arginine N-methyltransferase 1). As to the kind of experiment: small molecules binding arginine methyltransferase PRMT1 – biochemical, small-molecule microarray, 635 nm fluorescence, primary screen (AID 1088).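 Also: binding of Prmt1 protein to compounds spotted on small-molecule microarray slides.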 As to conditions: higher = more signal.
A short description of assay [12]: growth effects on S. cerevisiae YJM789 – YJM789 clinical isolate, OD600, 24 h, basal, primary screen (AID 1089).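 Also: growth of clinical yeast isolate S. cerevisiae YJM 789 seeded 1000 cells per well; test concentration not given here.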 The note with it: higher = more signal, called active from +8 up or from −8 down.
Assay [13] in a line: S. pombe growth modifiers, basal conditions – strain 972, OD600, 24 h, no modulator, primary screen (AID 1090).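 Also: basal condition with compound alone and no growth modifier present; test concentration not given here.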 As to conditions: S. pombe 972 growth, higher = more signal, called active from +8 up or from −8 down.
Assay [14] is described as follows: budding yeast growth modifiers under rapamycin – strain BY4716, OD600, 96 h, primary screen (AID 1091). Also: test concentration not given here. The note with it: S. cerevisiae BY4716 + rapamycin, higher = more signal, called active from +8 up or from −8 down.
For assay [15], the target named is Torsin-1A-interacting protein 2 (Homo sapiens) (UniProt Q8NFQ8). In words: small molecules binding lysate-expressed LULL1 – cell lysate, human LULL1 lysate, 635/667 nm fluorescence, primary screen (AID 1092).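 Also: probe is lysate of COS7 cells overexpressing human LULL1; score merges per-feature 667 nm fluorescence with signal-to-noise.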 As to conditions: small-molecule microarray, hLULL1 lysate binding, 635 nm fluorescence; higher = more signal.
Torsin-1A-interacting protein 2 (Homo sapiens), sequence (Q8NFQ8 whole entry, looked up): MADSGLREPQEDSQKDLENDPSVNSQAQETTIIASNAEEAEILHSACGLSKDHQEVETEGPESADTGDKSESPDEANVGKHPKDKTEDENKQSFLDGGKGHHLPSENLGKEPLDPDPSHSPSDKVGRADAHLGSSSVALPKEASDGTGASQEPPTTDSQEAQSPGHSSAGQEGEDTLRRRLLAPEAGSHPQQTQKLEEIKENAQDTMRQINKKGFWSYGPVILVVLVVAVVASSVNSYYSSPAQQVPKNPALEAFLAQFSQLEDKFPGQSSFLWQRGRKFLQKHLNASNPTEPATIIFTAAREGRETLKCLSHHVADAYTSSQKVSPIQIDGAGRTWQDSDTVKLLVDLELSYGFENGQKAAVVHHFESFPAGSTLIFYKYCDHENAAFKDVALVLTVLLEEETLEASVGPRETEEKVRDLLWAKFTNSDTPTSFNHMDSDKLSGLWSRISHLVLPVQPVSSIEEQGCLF
Assay [16] can be described thus: optical density change of DRC41 E. coli – strain DRC41, OD650, 24 h, E. coli filamentation project, primary screen (AID 1093).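 Also: MC1000 strain lacking acrAB efflux and sulA so SOS filamentation is blocked; test concentration not given here.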 As to conditions: E. coli DRC41 growth, higher = more signal, called active from +8 up or from −8 down.
A short description of assay [17]: probe aLefty2 binding to arrayed compounds – biochemical, biotinylated probe, 635/667 nm fluorescence, primary screen (AID 1094).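 Also: score merges spot fluorescence near 667 nm with spot signal-to-noise ratio.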 As to conditions: small-molecule microarray, higher = more signal.
Assay [18] concerns Noggin (protein binding on small-molecule microarray). In words: small molecules binding Noggin protein – biochemical, 635/667 nm fluorescence, primary screen (AID 1095).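 Also: score merges 667 nm feature fluorescence with signal to noise over triplicate slides.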 As to conditions: 635 nm fluorescence, higher = more signal.
The target in assay [19] is Neurogenic locus notch homolog protein 3 (Homo sapiens) (UniProt Q9UM47). In words: small molecules binding NOTCH3 protein – biochemical, 635/667 nm fluorescence, primary screen (AID 1096). The note with it: small-molecule microarray, 635 nm fluorescence, higher = more signal.
The nature of assay [20]: probe aEGFR binding to arrayed compounds – biochemical, biotinylated probe, 635/667 nm fluorescence, primary screen (AID 1097).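 Also: probe is a biotinylated anti-EGFR antibody binding compounds printed on slides; score combines fluorescence near 667 nm and signal to noise of each spot.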 As to conditions: small-molecule microarray, higher = more signal.

Activity calls are given as the source filed them.

Neurogenic locus notch homolog protein 2 (Homo sapiens), sequence (Q04721 whole entry, looked up, canonical isoform): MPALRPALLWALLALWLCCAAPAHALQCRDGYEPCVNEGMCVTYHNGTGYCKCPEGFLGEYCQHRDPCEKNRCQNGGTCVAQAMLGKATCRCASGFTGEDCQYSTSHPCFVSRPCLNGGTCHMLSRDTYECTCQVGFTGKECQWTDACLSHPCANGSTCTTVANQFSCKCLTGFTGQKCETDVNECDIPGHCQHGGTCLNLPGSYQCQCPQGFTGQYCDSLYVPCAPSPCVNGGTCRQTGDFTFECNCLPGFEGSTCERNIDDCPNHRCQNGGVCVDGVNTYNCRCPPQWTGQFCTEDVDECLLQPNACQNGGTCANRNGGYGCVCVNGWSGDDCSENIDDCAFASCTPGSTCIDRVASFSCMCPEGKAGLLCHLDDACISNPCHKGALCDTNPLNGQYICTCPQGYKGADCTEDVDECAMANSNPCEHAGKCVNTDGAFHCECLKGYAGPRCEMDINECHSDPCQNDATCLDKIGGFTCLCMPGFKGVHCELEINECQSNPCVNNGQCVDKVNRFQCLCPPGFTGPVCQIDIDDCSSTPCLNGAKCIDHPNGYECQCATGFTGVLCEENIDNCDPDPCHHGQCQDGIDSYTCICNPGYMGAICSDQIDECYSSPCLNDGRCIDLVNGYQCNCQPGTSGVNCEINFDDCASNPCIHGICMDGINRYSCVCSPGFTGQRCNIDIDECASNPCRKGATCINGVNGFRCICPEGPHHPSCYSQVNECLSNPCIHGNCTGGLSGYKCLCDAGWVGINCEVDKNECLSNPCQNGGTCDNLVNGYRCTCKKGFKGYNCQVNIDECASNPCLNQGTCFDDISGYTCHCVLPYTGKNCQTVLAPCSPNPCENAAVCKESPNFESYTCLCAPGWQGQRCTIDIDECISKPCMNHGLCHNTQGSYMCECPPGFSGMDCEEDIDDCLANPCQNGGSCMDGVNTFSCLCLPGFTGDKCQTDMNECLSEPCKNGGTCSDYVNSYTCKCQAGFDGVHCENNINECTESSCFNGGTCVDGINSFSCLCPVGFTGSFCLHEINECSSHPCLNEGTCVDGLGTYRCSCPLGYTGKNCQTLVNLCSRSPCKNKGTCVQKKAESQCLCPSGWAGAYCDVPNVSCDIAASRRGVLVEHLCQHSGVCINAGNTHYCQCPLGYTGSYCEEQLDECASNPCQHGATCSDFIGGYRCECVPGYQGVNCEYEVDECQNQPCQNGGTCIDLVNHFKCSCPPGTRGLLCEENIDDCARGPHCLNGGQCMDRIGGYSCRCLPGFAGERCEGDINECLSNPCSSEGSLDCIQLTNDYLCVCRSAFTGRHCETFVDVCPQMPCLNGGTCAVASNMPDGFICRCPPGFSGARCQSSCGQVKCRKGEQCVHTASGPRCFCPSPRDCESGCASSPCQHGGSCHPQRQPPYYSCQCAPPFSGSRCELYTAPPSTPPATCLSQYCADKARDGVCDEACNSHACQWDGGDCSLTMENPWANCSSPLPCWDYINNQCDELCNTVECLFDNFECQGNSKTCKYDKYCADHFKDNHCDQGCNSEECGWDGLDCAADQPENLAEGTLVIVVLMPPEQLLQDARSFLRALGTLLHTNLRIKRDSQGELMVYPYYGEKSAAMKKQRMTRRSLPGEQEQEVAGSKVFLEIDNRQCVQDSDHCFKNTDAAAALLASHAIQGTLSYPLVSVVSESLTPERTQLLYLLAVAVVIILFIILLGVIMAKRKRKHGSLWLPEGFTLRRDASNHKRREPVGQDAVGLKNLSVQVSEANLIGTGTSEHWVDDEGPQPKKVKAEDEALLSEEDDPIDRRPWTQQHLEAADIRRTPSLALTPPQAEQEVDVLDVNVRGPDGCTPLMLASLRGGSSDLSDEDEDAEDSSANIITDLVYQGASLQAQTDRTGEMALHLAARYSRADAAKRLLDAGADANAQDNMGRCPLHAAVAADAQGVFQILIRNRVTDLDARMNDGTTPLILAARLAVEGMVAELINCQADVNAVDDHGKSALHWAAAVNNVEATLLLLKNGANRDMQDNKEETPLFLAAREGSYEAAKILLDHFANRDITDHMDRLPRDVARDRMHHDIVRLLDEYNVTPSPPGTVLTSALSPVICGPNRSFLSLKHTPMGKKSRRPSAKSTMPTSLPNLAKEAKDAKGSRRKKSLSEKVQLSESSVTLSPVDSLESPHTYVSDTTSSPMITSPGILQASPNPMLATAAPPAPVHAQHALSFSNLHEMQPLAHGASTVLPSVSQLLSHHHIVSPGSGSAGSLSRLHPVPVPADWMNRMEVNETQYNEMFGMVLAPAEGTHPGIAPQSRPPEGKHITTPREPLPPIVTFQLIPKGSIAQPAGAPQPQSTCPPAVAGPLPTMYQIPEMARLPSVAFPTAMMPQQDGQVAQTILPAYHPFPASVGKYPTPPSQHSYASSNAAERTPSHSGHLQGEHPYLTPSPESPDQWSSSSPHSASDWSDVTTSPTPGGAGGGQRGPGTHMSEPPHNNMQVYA

Take `COc1cccc([C@H]2Oc3ccc(OC)cc3C(=NOC[C@@H](O)[C@H]3O[C@@H]4OC(C)(C)O[C@@H]4[C@H]3O)[C@@H]2O)c1`: the composite z-score in assay [1] is -0.117; in assay [2], 0.146; in assay [3] it was -0.0533; in assay [4] it was 0.289; in [5] it was 0.533; in assay [6], -0.242. Besides, the composite z-score is 0.54 in assay [7]; 0.149 in assay [9]; -0.194 in [10]; 0.775 in assay [11]; 0.347 in assay [15]; -0.0616 in assay [17]. Moreover, the composite z-score turned out to be 0.449 in [18], 0.456 in [19] and 0.0746 in assay [20]. The z-score in assay [8] is 5.07 (inactive); in [12], -0.797 (inactive); in assay [13], -2.21 (inactive); in assay [14], -1.62 (inactive); in assay [16] it was 0.932 (inactive).
Turning to `CC(CCN1CCCCc2nc(C)c(C)cc21)=NOC[C@@H](C)[C@H](OCc1ccccc1)C(C)C`, the composite z-score in [1] is -0.443; in assay [2], -0.548; in assay [3] it was -0.29; in assay [4], -0.776; in assay [5] it was -1.38; in assay [6], -0.559. Moreover, the composite z-score in assay [7] is -0.545; in assay [9] it was -2.12; in [10], -0.0423; in assay [11], -0.262; in assay [15], -0.569; in [17], -0.467. Also, the values for the composite z-score in assay [18], in [19] and in assay [20] were -1.02, -1.53 and -0.551, respectively. In addition, the z-score in assay [8] is -0.688 (inactive); in [12], -2.75 (inactive); in assay [13], -5.66 (inactive); in assay [14], -0.677 (inactive); in assay [16], -1.42 (inactive).
For `CC(=O)OC[C@H]1O[C@@H](ON=C(C)CCN2CCCc3nc(C)c(C)cc32)[C@H](OC(C)=O)[C@@H](OC(C)=O)[C@@H]1OC(C)=O`, the composite z-score in [1] was -0.63; in assay [2], 0.165; in [3], -0.127; in assay [4] it was 0.76; in [5], 1.41; in assay [6], 0.394. Further, the composite z-score in assay [7] was 1.07; in assay [9] it was 0.139; in [10] it was -0.0618; in assay [11] it was 1.55; in assay [15] it was 0.993; in [17] it was -0.136. For the same compound, the composite z-score in assay [18] was determined as 0.952; in assay [19], 1.11; in [20] it was 0.0781. In addition, the z-score in [8] was 0.935 (inactive); in assay [12] it was 0.215 (inactive); in [13], 0.0313 (inactive); in [14], 0.427 (inactive); in [16], -0.722 (inactive).
Consider `CCOC(=O)CCN1C(=O)[C@H]2[C@H]3[C@H](O)[C@H](O)CC(=NOCc4ccccc4)[C@H]3CC[C@H]2C1=O`, for which the composite z-score in [1] is 1.08; in [2], -0.164; in [3], -0.121; in assay [4] it was 0.11; in assay [5], 0.206; in [6], -0.188. In addition, the composite z-score is -0.368 in assay [7]; 0.494 in assay [9]; -0.236 in [10]; -0.112 in assay [11]; 0.374 in [15]; 0.58 in assay [17]. Moreover, the composite z-score was -0.316 in [18], -0.665 in assay [19] and 0.276 in assay [20]. In addition, the z-score in [8] was -0.0531 (inactive); in [12], 0.819 (inactive); in assay [13] it was 1.04 (inactive); in assay [14], 0.492 (inactive); in assay [16], 1.08 (inactive).
Turning to `COC(=O)[C@H](C)NC(=O)CCC1CC(OC(=O)NCCc2ccc(F)cc2)CC2(CCCC(COC(=O)NCCC(C)C)O2)O1` (stereo not given in full), the composite z-score in assay [1] was -0.279; in assay [2], -0.0132; in assay [3] it was -0.0407; in [4], 1.11; in assay [5], 0.824; in assay [6], 1.26. Moreover, the composite z-score was 0.888 in assay [7]; 0.281 in assay [9]; -0.13 in assay [10]; 0.173 in assay [11]; 2.22 in assay [15]; -0.209 in [17]. Also, the composite z-score in assay [18] is 1.06; in assay [19], 0.49; in [20], -0.111. Besides, the z-score in assay [8] was 0.033 (inactive); in assay [12], -1.79 (inactive); in assay [13], -0.148 (inactive); in assay [14], -0.104 (inactive); in assay [16], -0.641 (inactive).

The values above are taken from PubChem BioAssay.
